G9a block – blocks human histone lysine methyltransferase G9a. Q96KQ7. G9a H3K9 monomethylation, AlphaScreen, 2 h. Potency, µM (doses to about 102 µM), without a hit: at the highest dose activity, negative = inhibition, hits mostly inhibitors. 350,000 compounds, 8.8% hits; note: % is set by controls: 0 for no effect and ±100 for the full control effect; nearly all actives have a fitted effect of over 75% in size
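Using a bead-based AlphaScreen, monomethylated H3K9 product from 2 h room-temperature reactions (G9a 20 nM, peptide 500 nM, SAM 20 uM) was detected with 0.5 ug/mL rabbit anti-H3K9me1 antibody.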
Sfp PPTase inh – inhibitors of Bacillus subtilis Sfp phosphopantetheinyl transferase; Q9F4F7; Biochemical Sfp PPTase activity, qHTS; Potency, µM, inactives show largest response in the series, negative = inhibition, most hits filed as inhibitors; 310,000 compounds, 3.5% hits; AID 1490;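 note: the enzyme is Sfp with the accession as filed and its product quenches rhodamine fluorescence; 0% = enzyme reaction without inhibitor and -100% = no enzyme wells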
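Reaction rates are the 30-min fluorescence difference (ex 525, em 598 nm) in wells containing 15 nM Sfp, 5 uM rhodamine-CoA and 12.5 uM BHQ-2-YbbR at pH 7.6 with 10 mM MgCl2.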
JMJD2A Tudor inh – blocks the human JMJD2A Tudor domain; Potency, µM (titrated, usually from 114 µM), for inactives: top-dose activity change, negative = inhibition, hits mostly inhibitors; 390,000 compounds, 4.4% hits; AlphaScreen JMJD2A-Tudor / H3K4me3 peptide binding; AID 504339; note: % is set by controls: 0 for no effect and ±100 for the full control effect; nearly all actives have a fitted effect of over 50% in size
HP1b binding inh – HP1-beta chromodomain-methylated histone interaction inhibition | AlphaScreen HP1-beta / biotin-H3K9me3 peptide binding | Potency, µM (titrated, usually from 114 µM), for the others: at the top dose activity change, negative = inhibition, hits mostly inhibitors | AID 540317 | 390,000 compounds, 0.56% hits | P83916; note: nearly all actives have a fitted effect of over 70% in size
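AlphaScreen: HP1-beta (50 nM) preformed 30 min with biotin-H3(1-18)K9me3 peptide (50 nM) in PBS pH 7.4, 0.01% Tween-20. Compound added for 30 min at RT, then streptavidin donor/nickel chelate acceptor beads (10 ug/mL) for 30 min.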
TDP1 inh – inhibitors of human tyrosyl-DNA phosphodiesterase TDP1. Q9NUW8. recombinant TDP1, AlphaScreen DNA substrate cleavage. Potency, µM (highest dose often 130 µM), for inactives: top-dose activity change, negative = inhibition, most hits filed as inhibitors. 350,000 compounds, 0.28% hits; note: % is set by controls: 0 for no effect and ±100 for the full control effect; nearly all actives have a fitted effect of over 40% in size
Target sequence (Q9NUW8 whole entry, looked up): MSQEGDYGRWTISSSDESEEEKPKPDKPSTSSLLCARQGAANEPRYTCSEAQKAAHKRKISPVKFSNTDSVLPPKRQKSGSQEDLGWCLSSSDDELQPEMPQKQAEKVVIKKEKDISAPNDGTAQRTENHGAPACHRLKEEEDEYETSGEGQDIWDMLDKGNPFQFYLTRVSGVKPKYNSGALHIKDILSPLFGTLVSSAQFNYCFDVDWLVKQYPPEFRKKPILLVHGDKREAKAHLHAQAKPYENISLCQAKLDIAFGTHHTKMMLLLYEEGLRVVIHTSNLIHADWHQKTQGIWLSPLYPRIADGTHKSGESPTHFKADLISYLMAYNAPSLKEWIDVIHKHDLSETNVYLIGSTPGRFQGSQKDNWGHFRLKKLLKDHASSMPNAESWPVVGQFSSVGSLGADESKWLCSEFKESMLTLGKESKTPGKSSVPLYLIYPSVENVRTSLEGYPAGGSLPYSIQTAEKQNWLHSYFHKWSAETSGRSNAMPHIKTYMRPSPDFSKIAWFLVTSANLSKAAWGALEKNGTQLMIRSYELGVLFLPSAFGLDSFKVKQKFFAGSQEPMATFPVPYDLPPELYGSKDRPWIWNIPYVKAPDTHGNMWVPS
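Tdp1 1 nM final; 15 min RT w/ cpd; substrate 15 nM, 5 min; beads 10 ug/ml, 10 min; AlphaScreen read. Neg ctrl: no enzyme.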
BAZ2B inh – BAZ2B (human) inhibition; Q9UIF8; AlphaScreen BAZ2B-H3K14Ac peptide displacement; Potency, µM (top dose mostly 114 µM), for the others: top-dose activity change, negative = inhibition, hits mostly inhibitors; 360,000 compounds, 4.4% hits; note: % is set by controls: 0 for no effect and ±100 for the full control effect; nearly all actives have a fitted effect of over 60% in size
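Multi-concentration screen (max 110 uM) measuring displacement of acetylated histone H3 peptide from BAZ2B by AlphaScreen, using 50 nM protein, 50 nM peptide and 10 ug/mL streptavidin donor plus Ni-chelate acceptor beads.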
The depositor's hits bear a star; ? = inconclusive; . = no result shown; [ ] = dose if it differs, or a comment. An excerpt weighted towards active compounds, which were near 12% of everything screened. Calls come from the whole dose curve; as a rule, active = well fitted curve in the direction sought with a large enough effect; inconclusive = small, poorly fitted or top-dose-only effect, or another doubt; inactive = no such curve, though single readings can be large; an effect the other way counts as inactive or inconclusive. Potency is the fitted concentration of half-maximal effect.

SMILES	G9a block	Sfp PPTase inh	JMJD2A Tudor inh	HP1b binding inh	TDP1 inh	BAZ2B inh
COc1ccc(OC)c(C(=O)CSc2nnc(Cc3cccs3)n2C)c1	-15.7%[59 µM]	44.7µM*	-5.8%	38.4%	8.7%	7.6%
O=C1C(=O)N(Cc2cccc([N+](=O)[O-])c2)c2ccccc21	12.3%[59 µM]	4.9%	-15.6%	-2.5%	-5.8%	-24.9%
Cc1ccc(/C=N\NC(=O)CCc2n[nH]c(=O)[nH]c2=O)o1	-41.7%	?	15.8µM*	5.4%	2.3%	3.4%
Cc1ccc2[nH]c3c(c2c1)CN(C)CC3	0.6%[59 µM]	3.8%	-34.4%	-1.7%	6.0%	?
COc1ccc(CNCCNC(=O)c2cccs2)cc1OC	11.2µM*	-7.6%	20µM*	?	-10.7%	.
CN(C)c1ccc(/C=C/c2cc[n+]([O-])cc2)cc1	50.1µM*	0.3%	.	.	1.9%	-31.5%
O=C(CCN1C(=O)/C(=C/c2ccco2)SC1=S)Nc1ccc(C(=O)O)c(O)c1	22.4µM*	56.2µM*	50.1µM*	50.1µM*	.	44.7µM*
COc1ccc(C(CCN2CCCC(C)C2)c2c(OC)cc(OC)c3c(-c4ccccc4)cc(=O)oc23)cc1 (configuration not stated)	13.5%[12.7 µM]	?	?	6.9%	9.7%	-36.8%
Cc1ccc(CC(=S)N2CCOCC2)cc1	8.91µM*	35.5µM*	-5.6%	-19.5%	0.0%	5.1%
Cc1ccc(NC(=O)CN2C(=O)S/C(=C/c3ccc(-c4cc(C(=O)O)ccc4C)o3)C2=O)cc1C	3.55µM*	56.2µM*	11.2µM*	-67.8%	.	11.2µM*
O=C(O)CC(CCc1ccccc1)OC1OC(CO)C(O)C(O)C1O (configuration not stated)	?	-8.0%	8.91µM*	?	.	?
COc1ccc(N2CCN(C(=O)c3ccc(CNS(=O)(=O)c4cccc(OC)c4)cc3)CC2)cc1	?	20.7%	?	-18.2%	7.4%	?
CC(C)N(CCCNC(=O)C1CCC(CNS(=O)(=O)c2ccccc2)CC1)Cc1ccccc1 (configuration not stated)	-0.3%	6.5%	-20.8%	18.2%	1.7%	-1.6%
NS(=O)(=O)c1ccc(-c2ccc(/C=C3\C(=O)Nc4cc(Cl)ccc43)o2)cc1	11.2µM*	?	-29.7%	10.4%	3.7%	56.2µM*
CCOC(=O)N1CCC(NC(=O)C2CCN(C(=O)N3CC(C)Oc4ccc(C)cc43)CC2)CC1 (configuration not stated)	-5.3%[59 µM]	-2.8%	-2.3%[57.1 µM]	53.0%	1.0%	4.7%
CC(C)(C)C(=O)[C@@H]1[C@@H]2C(=O)N(Cc3ccccc3)C(=O)[C@@H]2[C@H]2c3ccccc3C=CN12	10µM*	-7.0%	.	.	70.8µM*	-27.4%
COc1cc2c(cc1CN1CCN(C(=O)c3cc(OC)c(OC)c(OC)c3)CC1)OCO2	11.2µM*	-13.7%	25.1µM*	-38.3%	.	56.2µM*
C=CCc1cc(Cl)ccc1OCCNCCN1CCOCC1	10µM*	?	7.94µM*	?	0.0%	31.6µM*
COc1ccc(OC)c(NC(=O)CN(C)CC(=O)Nc2ccccc2Br)c1	7.94µM*	?	8.91µM*	-3.3%	1.2%	44.7µM*
O=[N+]([O-])c1ccc(Cl)c(/C=N/N2CCN(Cc3ccccc3Cl)CC2)c1	44.7µM*	5.4%	?	?	10.7%	25.1µM*
CCOc1ccc(/C(O)=C2/C(=O)C(=O)N(c3ccccn3)C2c2ccc(F)cc2)c(C)c1 (configuration not stated)	28.2µM*	-10.9%	?	-16.5%	.	-9.8%
O=C(O)C(S)[C@@H](S)C(=O)O (some centres not stated)	?	-90.0%	.	.	.	.
COc1cc2c(cc1OC)C(COc1ccc([N+](=O)[O-])cc1)N(C(C)=O)CC2 (configuration not stated)	0.0%	-2.7%	0.7%	30.8%	.	-6.4%
COc1ccc(Cl)cc1NC(=O)c1ccccc1C	13.3%[59 µM]	3.6%	47.5%	102.1%	-2.2%	42.0%
CN1C(=O)C(N=Nc2ccccc2C(=O)O)N(C)C1=S (configuration not stated)	1.78µM*	-9.8%	-7.5%[11.4 µM]	-36.5%	5.1%	?
SMILES	G9a block	Sfp PPTase inh	JMJD2A Tudor inh	HP1b binding inh	TDP1 inh	BAZ2B inh
CCCOC(=O)c1c(NC(=O)CCC(=O)O)sc2c1CCCCC2	50.1µM*	?	-4.2%	3.4%	2.3%	-26.8%
O=C(OCc1nnc(-c2ccccc2)o1)c1cc([N+](=O)[O-])ccc1Cl	3.2%	?	-8.8%	10.9%	3.0%	-10.8%
COc1ccc(-c2nnc3ccc(SCC(=O)Nc4cc(C)on4)nn23)cc1	56.2µM*	-15.5%	.	.	0.0%	.
COc1ccc(OC)c(C2/C(=C(/O)c3ccccc3)C(=O)C(=O)N2Cc2ccco2)c1 (configuration not stated)	-3.8%[59 µM]	1.6%	-8.7%	41.7%	0.0%	-10.2%
O=C(COc1coc(CN2CCc3ccccc3C2)cc1=O)N1CCOCC1	44.7µM*	.	-4.3%	37.5%	-4.9%	0.3%
Cc1c(CNCCc2ccccc2Cl)c(C(=O)O)c(C)n1-c1ccccc1	?	7.3%	?	16.5%	.	-25.2%
O=C(NCC1CCCO1)c1ccc2c(=O)n(CCc3ccccc3)c(=O)[nH]c2c1 (configuration not stated)	16.8%[2.33 µM]	17.7%	-12.1%	21.1%	6.9%	-4.8%
Cc1csc(NC(=O)CSc2nc3ccccc3c3c2CCCC3)n1	28.2µM*	-7.8%	-31.2%	-9.3%	0.6%	-10.6%
N#Cc1ccc(Oc2cccc3cccnc23)c([N+](=O)[O-])c1	5.7%	4.1%	-23.8%	-3.3%	.	-1.6%
Cc1ccc(/C=C2\C(=O)Nc3ccccc32)o1	8.91µM*	15.8µM*	44.7µM*	44.7µM*	5.4%	39.8µM*
N#C/C(=C\c1ccc(O)c(O)c1)C(=O)N1CCCC1	12.6µM*	63.1µM*	?	35.5%	2.7%	.
CCN1C(=O)[C@H]2[C@H]3[C@H](O)[C@H](O)C/C(=N/OC[C@@H]4O[C@H](c5ccccc5)C=C[C@@H]4Oc4ccc(OC)cc4)[C@@H]3CC[C@@H]2C1=O	.	-7.6%	.	.	11.1%[21 µM]	.
CCC(=O)Nc1ccc2nc(SCCOc3ccc(C)cc3)sc2c1	-17.3%[59 µM]	.	-17.5%	6.2%	4.7%	-3.6%

From PubChem
